Reference: PubChem BioAssay AID485297 (National Center for Advancing Translational Sciences (NCATS), 2010)
The campaign covered roughly 320,000 compounds. About 9,100 (2.8%) were called active. Roughly 3% stayed inconclusive and do not appear here. The sample holds actives, similar compounds and a random draw of the others, so the mix is not that of the screen. The call rests on the fitted dose curve; in most records, active means well fitted activation curve with a large enough effect; inconclusive means small, poorly fitted or top-dose-only effect; inactive means no such curve, though single readings can be large or run the other way.

Test: qHTS Assay for Rab9 Promoter Activators; further: nearly all actives have a fitted effect of over 60% in size; on activation, negative = inhibition: % of control where 0% means no effect
Settings: Huh7 Rab9 promoter-luciferase reporter, luminescence, 24 h; series mostly up to 9.22 µM; activation, negative = inhibition: at the top concentration
Source text: NIH Chemical Genomics Center [NCGC] NIH Molecular Libraries Probe Production centers Network [MLPCN] MLPCN Grant: MH089537-01 Assay Submitter (PI): Yiannis A. Ioannou NCGC Assay Overview: Niemann Pick Type C (NPC) is a rare neurodegenerative lipidosis that is characterized by lipid storage in the endosomal/lysosomal system. Treatment modalities for this devastating disease are currently non-existent due to the severe obstacles associated with accessing the central nervous system with proteins or genes (Ioannou, 2000). We have developed a new paradigm, termed "Orphan Receptor Bypass Therapy" (ORByT), to address these disorders. This paradigm posits the existence of endogenous "suppressor" proteins whose expression can dramatically improve LSD pathogenesis. The goal is the identification/discovery of small chemical compounds that can modulate the expression of these proteins and provide a new treatment modality for these devastating disorders. One such protein whose overexpression reverses aspects of the NPC phenotype is Rab9. We have developed and optimized a cell based luciferase reporter assay in 1536 well format for the identification of up-regulators of the Rab9 promoter.
The Rab9 promoter is cloned in front of the luciferase reporter gene, therefore […] promoter activation results in luciferase expression. Frozen stock of the Rab9 promoter transfected Huh7 cells were obtained from the laboratory of Dr. Yiannis Ioannou (The Mount Sinai School of Medicine, New York, NY). Cells were propagated and maintained at NCGC in medium containing RPMI-1640 supplemented with 10% FBS, 2mM L-glutamine, and 50ug/ml penicillin/streptomycin. Cells were harvested in and plated for assays in OP-MEM I reduced-serum medium supplemented with 10% FBS. The Amplite luciferase reporter gene assay kit was purchased from ABD Bioquest and prepared/stored according to manufacturers recommendations. qHTS Assay Setup: 1.Dispensed 5ul of Huh7 cells stably expressing Rab9-luciferase at a density of 1500 cells per well 1536-well plates. 2.Incubate cells at 37C, 5% CO2, and 95% humidity for 2 hours. 3.Transferred 23nl per well of compound in DMSO solution. 4.Incubated at 37C, 5% CO2, and 95% humidity for 24 hours. 5.Dispensed 3ul per well of Amplite reagent(ABD Bioquest) per well. 6.Incubate at ambient for 10 minutes. 7.Read using the luminescence protocol on the ViewLux plate reader (Perkin Elmer).
Potency means the concentration at half of the fitted maximal effect.

| SMILES | activation, negative = inhibition | Potency |
| --- | --- | --- |
| Cc1nnc(NC(=O)c2ccc3nccnc3c2)s1 | 25% (inactive) |  |
| Cc1cccc(C(=O)OCC(=O)Nc2ccc(F)cc2)c1 | 0.584% (inactive) |  |
| C=CCSc1nnc(NC(=O)c2ccc(NC(C)=O)cc2)s1 | 19.7% (inactive) |  |
| O=C(Nc1ccn(Cc2ccccc2)n1)c1n[nH]c([N+](=O)[O-])c1Cl |  | 355 nM (active) |
| O=C1OC2(CCCCC2)CC2=C1C1O[C@](c3ccsc3)(Cc3ccccc31)O2 | 1.46% [at 1.84 µM] (inactive) |  |
| O=S(=O)(NCCCN1CCOCC1)c1ccc(F)c(Cl)c1 | -4.67% (inactive) |  |
| O=C(N/N=C/c1ccc2c(c1)OCO2)C(=O)N1CCCC1 |  | 2820 nM (active) |
| O=C(Nc1ccc(Br)cc1)C1CCC(=O)N1Cc1ccccc1Cl (stereo not drawn) | -2.51% (inactive) |  |
| CC(NC(=O)CSc1nc2c(cc1C#N)CN(C)CC2)c1ccccc1 (stereo not drawn) | 13.2% (inactive) |  |
| COc1cc2c(cc1OC)C(=O)NCC(C)(C)O2 | 0.04% (inactive) |  |
| Cc1nc(/N=C(\N)NC(=O)NC2CCCCC2)nc2ccccc12 | -23.8% (inactive) |  |
| CCOc1cc(/C=C/C(=O)OCC(=O)NCCN2C(=O)CSC2=O)ccc1OCC(C)C | 18.5% (inactive) |  |
| CN(CC(=O)Nc1ccc(Cl)cc1)C(=O)c1ccc(COc2ccccc2)cc1 | -6.62% (inactive) |  |
| CC(=O)c1sc(NC(=O)C2=NN(c3ccccc3)C(=O)CC2)nc1C | 0.789% (inactive) |  |
| CSc1ccccc1OCc1cc(C(=O)N(C)CCc2c(C)n[nH]c2C)no1 | 20.2% (inactive) |  |
| CCCC[C@]12Cc3cc(OC)c(OC)cc3C(O1)C1=C(CC3(CCCCC3)OC1=O)O2 | -3.75% [at 1.84 µM] (inactive) |  |
| Cc1ccc(S(=O)(=O)N2CCC(C(=O)NCC3CCCO3)CC2)cc1 (stereo not drawn) | -3.61% (inactive) |  |
| COc1ccc([C@H]2CC(=O)C=C(c3ccc(CO)cc3)C2)cc1 | 2.44% (inactive) |  |
| Cc1c(CNCCc2ccccc2)c(C(=O)O)c(C)n1-c1ccccc1 | 0.0378% (inactive) |  |
| CCCC(=O)N1c2ccc(-c3csc(N)n3)cc2CC1C (stereo not drawn) |  | 2820 nM (active) |
| CC1(C)O[C@@H]2[C@H](O1)[C@@H](COS(=O)(=O)O)O[C@H]2n1cnc2c(=O)[nH]cnc21 | -4.21% (inactive) |  |
| Clc1ccc(-c2ncc3ccccn23)c(Cl)c1 | -3.01% (inactive) |  |
| Cc1nc(-c2ccc(NC(=O)c3cccs3)cc2)cs1 |  | 398 nM (active) |
| Cn1c(CC(=O)Nc2ccccc2)nnc1SCC(=O)c1ccccc1 | -11.8% (inactive) |  |
| Brc1ccc(-c2csc(N/N=C/c3cccnc3)n2)cc1 | 9.43% (inactive) |  |
| O=C(Cc1cccs1)Nc1nnc(C2CC2)s1 | 1.92% (inactive) |  |
| CN(c1ccccc1)S(=O)(=O)c1cccc(NC(=O)Cc2ccc(Cl)cc2)c1 | -4.08% (inactive) |  |
| CC(Oc1ccc(Br)cc1)C(=O)NC1CCCCCC1 (stereo not drawn) | 12% (inactive) |  |
